The record followed here is the supplement of paper PMC9446081.

± gives the standard deviation of the averaged measurements.

For the test, the target named is T1, MurD (UniProt P14900).
T1 sequence (whole entry): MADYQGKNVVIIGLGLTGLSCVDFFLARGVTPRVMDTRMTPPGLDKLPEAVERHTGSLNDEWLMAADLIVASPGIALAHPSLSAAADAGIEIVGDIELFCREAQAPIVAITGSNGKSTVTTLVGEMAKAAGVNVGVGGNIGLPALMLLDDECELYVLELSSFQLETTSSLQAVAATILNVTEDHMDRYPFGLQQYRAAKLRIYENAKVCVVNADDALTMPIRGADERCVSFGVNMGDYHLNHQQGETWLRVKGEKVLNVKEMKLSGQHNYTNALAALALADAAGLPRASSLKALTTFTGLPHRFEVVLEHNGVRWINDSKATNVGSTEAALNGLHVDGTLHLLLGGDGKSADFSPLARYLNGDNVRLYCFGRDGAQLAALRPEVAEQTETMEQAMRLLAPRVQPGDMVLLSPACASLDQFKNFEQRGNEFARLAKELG
In words: relative enzymatic activity vs untreated control (fraction); higher = less inhibition. Particulars: 100 µM; incubation time: 2 h at 37 C. The protocol: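 In vitro enzymatic inhibition assays (ProFoldin kits) for 12 purified essential E. coli enzymes or complexes, each treated with 218 active antibacterial compounds at 100 µM for 2 h at 37°C. Read-outs were fluorescence or absorbance (phosphate detection, dye binding), converted to activity via standard curves and expressed relative to untreated DMSO controls.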
The molecule `Cc1nc2c(=O)n(C)c(=O)nc-2n(C)n1` gave a relative enzymatic activity of 0.174 ± 0.24.
`C[CH2][Hg][S]c1ccccc1C(=O)[O-].[Na+]` showed a relative enzymatic activity of 0.657 ± 0.43.
Turning to `Cc1c(N)nc([C@H](CC(N)=O)NC[C@@H](N)C(N)=O)nc1C(=O)N[C@H](C(=O)N[C@@H](C)[C@H](O)[C@@H](C)C(=O)N[C@@H](C(=O)NCCc1nc(-c2nc(C(=O)NCCC[S+](C)C)cs2)cs1)[C@@H](C)O)[C@@H](O[C@H]1O[C@H](CO)[C@H](O)[C@@H](O)[C@H]1O[C@H]1O[C@H](CO)[C@@H](O)[C@H](OC(N)=O)[C@@H]1O)c1c[nH]cn1`, the relative enzymatic activity was found to be 0.969 ± 0.9.
In turn, `CCn1cc(C(=O)[O-])c(=O)c2cc3c(cc21)OCO3.[K+]` came in with a relative enzymatic activity of 0.598 ± 0.42.
`CN1C(=O)[C@]23CC4=CC=C[C@H](O)[C@H]4N2C(=O)[C@@]1(CO)SS3` yielded a relative enzymatic activity of 0.574 ± 0.39.
As for `CN(C)[C@@H]1C(=O)[C@@H](C(N)=O)C(=O)[C@@]2(O)C(=O)[C@H]3C(=O)c4c(O)ccc(Cl)c4[C@@](C)(O)[C@H]3C[C@@H]12`, the relative enzymatic activity turned out to be 0.607 ± 0.41.
Molecule `CCCCCCCCCCCCCCCC[N+](C)(C)C.[Br-]` gave a relative enzymatic activity of 0.256 ± 0.17.
Regarding `CC(=O)[O][Hg][c]1ccccc1`, the relative enzymatic activity was determined as 0.226 ± 0.14.
`O=S(=O)(O)O.Oc1cccc2cccnc12` registered a relative enzymatic activity of 0.564 ± 0.35.
Turning to `Cn1ncnc2c(=O)n(C)c(=O)nc1-2`, the relative enzymatic activity was 0.598 ± 0.36.
With `CN(C)[C@@H]1C(=O)[C@H](C(N)=O)C(=O)[C@@]2(O)C(=O)[C@@H]3C(=O)c4c(O)cccc4[C@@](C)(O)[C@H]3C[C@@H]12`, the relative enzymatic activity was 0.603 ± 0.41.
For the molecule `Oc1cc(Cl)ccc1Oc1ccc(Cl)cc1Cl`, the relative enzymatic activity amounted to 0.759 ± 0.41.
Turning to `Cc1c(N)nc([C@H](CC(N)=O)NC[C@@H](N)C(N)=O)nc1C(=O)N[C@H](C(=O)N[C@@H](C)[C@H](O)[C@@H](C)C(=O)N[C@@H](C(=O)NCCc1nc(-c2nc(C(=O)NCCC[S+](C)C)cs2)cs1)[C@@H](C)O)[C@@H](O[C@H]1O[C@H](CO)[C@H](O)[C@@H](O)[C@H]1O[C@H]1O[C@H](CO)[C@@H](O)[C@H](OC(N)=O)[C@@H]1O)c1cnc[nH]1`, the relative enzymatic activity worked out at 0.624 ± 0.45.
In turn, `CCCCCCCCCCCCCCCC[n+]1ccccc1` registered a relative enzymatic activity of 0.191 ± 0.13.
In the case of `O=C1C=C2C(=CCOC2O)O1` (centres undefined), the relative enzymatic activity turned out to be 0.611 ± 0.42.
Next, `CN[C@H]1C[C@@H](N)[C@H](O)[C@@H](O[C@@H]2O[C@H](CO)[C@H](O)[C@@H]3O[C@@]4(O[C@H]23)O[C@H]([C@@H](N)CO)[C@H](O)[C@H](O)[C@H]4O)[C@@H]1O`: 0.592 ± 0.39; `CNC1C(O)C(OC2C(N)CC(N)C(OC3OC(C(C)O)C(O)C(O)C3N)C2O)OCC1(C)O` (centres undefined): 0.592 ± 0.38; `CN(C)[C@@H]1C(=O)C(C(N)=O)=C(O)[C@@]2(O)C(O)=C3C(=O)c4c(O)cccc4[C@](C)(O)[C@H]3C[C@@H]12`: 0.606 ± 0.43.
Consider `O=[N+]([O-])C(Br)(CO)CO`, for which the relative enzymatic activity came out at 0.486 ± 0.48.
Turning to `COP(=S)(OC)Oc1cc(Cl)c(Cl)cc1Cl`, the relative enzymatic activity was found to be 0.655 ± 0.44.
`CCCCCCCCCCCCCCCC[n+]1ccccc1.[Cl-]` registered a relative enzymatic activity of 0.0847 ± 0.0065.
Turning to `O=[N+]([O-])c1ccc(N(CCO)CCO)c2c1no[n+]2[O-]`, the relative enzymatic activity came to 0.623 ± 0.41.
`CC(=O)Oc1ccc(Cl)c2cccnc12` yielded a relative enzymatic activity of 0.611 ± 0.41.
In the case of `[O-][n+]1ccccc1[S][Zn][S]c1cccc[n+]1[O-]`, the relative enzymatic activity worked out at 0.587 ± 0.4.
